Only some compounds are listed: those with a hit (about 12% of all), similar ones and a draw of the others.
Sfp inh – Sfp phosphopantetheinyl transferase inhibition | 310,000 tested, 3.5% active | Biochemical Sfp PPTase activity, qHTS | Potency, µM, for inactives: largest response in the series, negative = inhibition, hits mostly inhibitors | Q9F4F7;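 further: the enzyme is Sfp with the accession as filed and its product quenches rhodamine fluorescence; 0% = enzyme reaction without inhibitor and -100% = no enzyme wells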
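Fluorescence-quenching assay: 15 nM Sfp-PPTase preincubated 15 min at room temperature with compound, then 5 uM rhodamine-CoA and 12.5 uM BHQ-2-labelled YbbR peptide added. Fluorescence (ex 525/em 598 nm) read at start and after 30 min; difference gives rate.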
JMJD2A Tudor inh – JMJD2A Tudor domain (human) inhibition. O75164. AlphaScreen JMJD2A-Tudor / H3K4me3 peptide binding. Potency, µM (series often up to 114 µM), without a hit: at the top dose activity change, negative = inhibition, actives largely listed as inhibitors. 390,000 tested, 4.4% active; further: on the % scale 0 is the no-effect control and ±100 the full control effect; nearly all actives have a fitted effect of over 50% in size
BAZ2B block – blocks human BAZ2B; AID 504333; Potency, µM (series often up to 114 µM), inactives show at the top dose activity change, negative = inhibition, most hits filed as inhibitors; Q9UIF8; 360,000 tested, 4.4% active; AlphaScreen BAZ2B-H3K14Ac peptide displacement; further: on the % scale 0 is the no-effect control and ±100 the full control effect; nearly all actives have a fitted effect of over 60% in size
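Protein-peptide AlphaScreen: BAZ2B 50 nM, b-H3K14Ac 50 nM, 1x PBS pH 7.4 + 0.01% Tween-20. Preincubation 30 min RT; cpd 30 min RT (top 110 uM); beads 20 min RT, light-protected.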
G9a block – blocks human histone lysine methyltransferase G9a. Potency, µM (highest dose often 102 µM), for the others: top-dose activity, negative = inhibition, most hits filed as inhibitors. G9a H3K9 monomethylation, AlphaScreen, 2 h. 350,000 tested, 8.8% active; further: on the % scale 0 is the no-effect control and ±100 the full control effect; nearly all actives have a fitted effect of over 75% in size
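Readings reflect AlphaScreen signal from monomethyl-H3K9 antibody detection. HMT at 20 nM; substrate b-H3K9 500 nM; cofactor SAM 20 uM; 2 h RT reaction; compounds tested as titrations in qHTS with 15 min preincubation.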
HP1b binding inh – blocks HP1-beta chromodomain binding to methylated histone tails; AlphaScreen HP1-beta / biotin-H3K9me3 peptide binding; Potency, µM (series often up to 114 µM), inactives show at the highest dose activity change, negative = inhibition, most hits filed as inhibitors; 390,000 tested, 0.56% active; further: nearly all actives have a fitted effect of over 70% in size
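Compound inhibition of the preformed complex between 50 nM HP1-beta and 50 nM biotinylated H3K9me3 peptide was read by AlphaScreen. Buffer was PBS pH 7.4 with 0.01% Tween-20. Incubations ran 30 min at room temperature, with 10 ug/mL donor/acceptor beads.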
Active calls of the source: *; ? = inconclusive; / = not tested or not shown; ! = not confirmed by another sample; [ ] = dose if it differs, or a comment. The call rests on the fitted dose curve; in most records, active means well fitted curve in the direction sought with a large enough effect; inconclusive means small, poorly fitted or top-dose-only effect, or another doubt; inactive means no such curve, though single readings can be large; an effect the other way counts as inactive or inconclusive. Potency means the concentration at half of the fitted maximal effect.

SMILES	Sfp inh	JMJD2A Tudor inh	BAZ2B block	G9a block	HP1b binding inh
COc1ccc2[nH]c(C(=O)NCc3ccccc3)cc2c1	-9%	-11%	-1%	/	8%
Cc1ccc(-c2csc(/C(C#N)=C(\O)CN3CCN(C(=O)c4ccco4)CC3)n2)cc1	15%	79µM*	?	-47%[12.7 µM]	-17%
O=C(c1ccc(Br)cc1)c1cc2ccc(O)cc2oc1=O	?	?	-39%	71µM*	-2%
COc1ccccc1CN1CC2(CCN(S(C)(=O)=O)CC2)C1	12%	/	/	1%[12.7 µM]	/
CCNc1ccc(S(=O)(=O)N(C)C)cc1NCC(=O)Nc1ccccc1F	-2%	-22%	-34%	?	10%
CC(C)[C@@H]1N[C@]2(C(=O)Nc3ccccc32)[C@@H]2C(=O)N(c3cccc(C(F)(F)F)c3)C(=O)[C@@H]21	19%	-7%	11%	50µM*	34%
COc1ccc(C(=O)n2nnc3ccccc32)cc1Br	12%	-6%	?	?	40%
CC(C)Nc1nc(NC(C)C)nc(C(=O)OCCO)n1	-16%	50µM*	35µM*	?	30%
COc1ccccc1NC1=C(NC(C)=O)C(=O)c2ccccc2C1=O	-97%	?	?	7.9µM*	50µM*
O=C(O)COCC(=O)NCc1csc2ccccc12	24%	-6%	1%	50µM*	9%
CN(C1CCCCC1)S(=O)(=O)c1cc2c(cc1Cl)NC(=O)CO2	2%	-24%	-35%	-18%	19%
CCCCNC(=S)NNC(=O)c1cc(-c2cccnc2)nc2ccccc12	10%	-19%	-14%	79µM*	20%
O=[N+]([O-])c1ccc(Sc2nnnn2-c2ccccc2)nc1	14%	-31%	-31%	-34%	30%
CCOC(=O)COc1ccc(S(=O)(=O)N2CCN(c3ccc(OC)cc3)CC2)cc1	10%	28µM*	-5%	4%	-16%
N#Cc1c(SCC(=O)Nc2nncs2)sc2c(O)cc(=O)[nH]c12	14µM*	25µM*	10µM*	?	?
COc1cc(/C=N/O)ccc1Oc1ccc([N+](=O)[O-])cc1[N+](=O)[O-]	-7%	?	?	?	4%
COc1cccc(CNC(=O)c2cc3ccccn3n2)c1	11%	8%	-2%	18%	30%
O=C(CC(=O)Nc1ccccn1)Nc1ccccn1	14%	-20%	2%	27%	23%
Cc1ccc(N2CC(C(=O)Nc3nnc(SCC(=O)NCC4CCCO4)s3)CC2=O)cc1C (configuration not stated)	-9%	-3%	-7%	40µM*	39%
Nc1c(C(=O)Nn2cnnc2)cc([N+](=O)[O-])cc1[N+](=O)[O-]	22%	/	4%	50µM*	/
COc1ccccc1CC(=O)Nc1ccc2c(C)cc(=O)oc2c1	12%	-5%	-3%	71µM*	-4%
O=C(O)/C(=C\c1ccco1)NC(=O)c1ccc(Br)o1	/	?	/	/	10%
CCCCS(=O)(=O)N1CCCC(C(=O)Nc2ccc3c(c2)CCC3)C1 (configuration not stated)	1%	-13%	-18%	-10%[0.501 µM]	22%
O=C(Cc1ccc(Cl)cc1Cl)Nc1cccc(S(=O)(=O)Nc2ccccc2F)c1	8.9µM*	?	?	1.6µM*	?
CCOc1ccc(Cl)cc1C(c1c(C)[nH][nH]c1=O)c1c(C)[nH][nH]c1=O	12%	-23%	-12%	-13%	24%
SMILES	Sfp inh	JMJD2A Tudor inh	BAZ2B block	G9a block	HP1b binding inh
COc1ccc2c(c1)c(=O)oc1cc(OCC(=O)N3CCC(C)CC3)ccc12	-5%	50µM*	?	8.9µM*	-45%
Cc1nc(C(F)(F)F)c(C(=O)N/N=C(\N)c2cccnc2)s1	?	28µM*	79µM*	29%	10%
Nc1nnnn1/N=C/c1ccc(Br)cc1	-2%	-22%	-9%	16%	112%
CCSc1oc(-c2cccs2)nc1S(=O)(=O)c1ccccc1	?	40µM*	-3%	?	?
C/C(=N\Nc1ccc(C)c(Cl)c1)c1cccnc1	-5%	-17%	-38%	11µM*	45%
COc1ccc(C2CC(c3cccs3)=NN2c2nc(-c3ccccc3)cs2)cc1OC (configuration not stated)	45µM*	3%	-4%	?	0%
Cc1c(Cl)cccc1NC(=S)C(=C([O-])c1ccc(Cl)s1)[n+]1ccccc1	/	50µM*	/	/	?
Cc1ccc(NC(=S)N2CCC(NC(=O)c3cccc(F)c3)CC2)cc1	14%	-23%	-39%	17%	9%
COC(=O)C1C(O)=C(C(C)=Nc2cccc3ccccc23)C(=O)CC1(C)C (configuration not stated)	-18%	79µM*	-32%	-64%	-5%
Cc1nc(Nc2ccc(Cl)c(Cl)c2)sc1C(=O)Nc1ccccc1	5%	22µM*	-32%	?	-13%
O=C1c2cccc3cccc(c23)C(=O)N1c1ccc2ncccc2c1	?	79µM*	?	25µM*	-17%
CCCc1[nH]n(-c2ccc(F)cc2)c(=O)c1C=Nc1cccc(F)c1	-9%	-17%	-1%	19%[59 µM]	3%
O=C1CN2NC(=S)N(c3ccccc3)C2=CN1c1ccc(Cl)cc1	16%	-18%	-1%	?	25%
COc1ccc(NC(=O)Cn2c(SCc3cc(C)ccc3C)nc3ccncc32)c(OC)c1OC	/	?	?	?	21%
CCOc1ccccc1NC(=O)Cn1c(=O)n(Cc2ccco2)c(=O)c2cccnc21	/	-15%	-1%	7%[59 µM]	12%
CC1CC(C)(C)CC2(C1)NC(=O)N(CC(=O)OCC(=O)Nc1cc(S(=O)(=O)N3CCCCC3)ccc1Cl)C2=O (configuration not stated)	/	-9%	/	/	19%
Cc1ccc(CNC(=O)CSc2nc(C)cc(C)c2C#N)cc1	-2%	-4%	24%	-4%[59 µM]	69%
CCOCCCn1c(SCC(=O)N(C)C2CCS(=O)(=O)C2)nc2ccccc2c1=O (configuration not stated)	/	7%	-3%	-37%	37%
CCOC(=O)CSc1snnc1C	/	-1%	/	/	18%
CN(C)c1ccc(N=C/C=C2/N(C)c3ccccc3C2(C)C)cc1	-27%	40µM*	20µM*	7.1µM*	?
COc1ccc(NC(=S)NCCc2ccccc2)c(C)c1	-5%	-10%	-12%	/	41%
CN1CCN(CCCN2c3ccccc3Sc3ccc(Cl)cc32)CC1	?	45µM*	20µM*	16µM*!	?
CCC1(CC)NC(=O)N(CC(=O)NC(=O)NCc2ccccc2)C1=O	3%	-10%	5%	32µM*	?
COC(=O)c1c(NC(=O)CCCOc2ccc(C)cc2)sc2c1CCCC2	/	29%	5%	14µM*	39%
N#Cc1c(SCC(=O)Nc2ccc(C(F)(F)F)cc2)sc2c(O)cc(=O)[nH]c12	?	-21%	3%	?	11%

Screening results: PubChem, National Center for Advancing Translational Sciences (NCATS)
